# Experimental data: PubChem BioAssay
# Calls of active or inactive are those of the source. Unless noted, how the calls were made is not given here.
# Key:
# [1] = HepG2 liver cancer cell viability effects, profiling panel, resazurin fluorescence, 24 h, PK04 Diversity Set (AID 1172); settings: higher = more signal; further: test concentration not given here
# [2] = basal S. cerevisiae growth modulation, no modifier, primary screen, OD600, strain BY4716, 24 h, basal condition (AID 1173); settings: OD600, 24 h, higher = more signal, called active from +8 up or from −8 down
# [3] = MM1S myeloma cell viability, profiling panel, resazurin fluorescence, basal, 24 h, PK04 Diversity Set (AID 1174); settings: higher = more signal, called active from +8 up or from −8 down;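 further: MM1S multiple myeloma cell line; test concentration not given here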
# [4] = molecular target: Dihydroorotate dehydrogenase (quinone), mitochondrial (Plasmodium falciparum (isolate 3D7)) (UniProt Q08210); assay: PfDHODH enzyme inhibitors, primary screen, biochemical, C-terminal His tag, absorbance 600 nm (AID 1175); settings: DCIP absorbance 600 nm, higher = more signal, called active from +8 up or from −8 down;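 further: recombinant parasite enzyme with a five histidine tag at its C terminus; test concentration not given here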
# Dihydroorotate dehydrogenase (quinone), mitochondrial (Plasmodium falciparum (isolate 3D7)), sequence (Q08210 whole entry, looked up): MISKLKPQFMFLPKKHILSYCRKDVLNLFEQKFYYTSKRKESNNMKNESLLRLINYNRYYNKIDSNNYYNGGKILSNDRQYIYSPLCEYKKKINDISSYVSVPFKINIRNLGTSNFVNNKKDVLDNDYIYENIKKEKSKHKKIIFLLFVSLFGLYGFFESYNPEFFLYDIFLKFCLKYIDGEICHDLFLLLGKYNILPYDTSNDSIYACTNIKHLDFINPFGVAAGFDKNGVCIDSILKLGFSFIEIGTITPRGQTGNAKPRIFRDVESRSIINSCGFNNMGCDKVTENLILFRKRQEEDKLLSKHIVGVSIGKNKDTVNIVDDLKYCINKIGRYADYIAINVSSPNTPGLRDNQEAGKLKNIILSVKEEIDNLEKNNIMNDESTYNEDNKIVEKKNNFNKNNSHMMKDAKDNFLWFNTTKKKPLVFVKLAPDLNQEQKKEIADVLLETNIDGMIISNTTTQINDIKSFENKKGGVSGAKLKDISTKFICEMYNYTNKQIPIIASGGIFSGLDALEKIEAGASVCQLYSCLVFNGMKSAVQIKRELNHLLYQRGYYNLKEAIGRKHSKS
# [5] = P. aeruginosa biofilm formation inhibitors, primary screen, strain PAO1, LB-PBS medium, absorbance 600 nm (AID 1176); further: test concentration not given here; settings: P. aeruginosa PAO1 growth/biofilm, A600, 12 h; higher = more signal
# [6] = S. cerevisiae RM11-1a growth modifiers, primary screen, strain RM11-1a, OD600, basal, 24 h (AID 1177); settings: OD600, 24 h, higher = more signal, called active from +8 up or from −8 down;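 further: cultures grown under basal conditions with no added stressor; test concentration not given here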
# [7] = E. coli acrAB mutant growth effects, primary screen, E. coli filamentation inducers, strain DRC39, OD650, 24 h (AID 1178); settings: higher = more signal, called active from +8 up or from −8 down;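 further: growth measured as culture turbidity by optical density at 650 nm; test concentration not given here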
# [8] = E. coli acrAB mutant growth effects, primary screen, E. coli filamentation inducers, strain DRC39, OD650, 48 h (AID 1179);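 further: screen aims at cell division blockers that make cells filament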; settings: E. coli DRC39 delta-acrAB growth, higher = more signal, called active from +8 up or from −8 down
# [9] = RPMI8226 myeloma cell viability, profiling panel, resazurin fluorescence, basal, 24 h, PK04 Diversity Set (AID 1180); settings: higher = more signal;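 further: RPMI8826 multiple myeloma cell line at 5000 cells per well; test concentration not given here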
# [10] = molecular target: E3 ubiquitin-protein ligase XIAP (Homo sapiens) (UniProt P98170); assay: XIAP binders, primary screen, biophysical, small-molecule microarray, fluorescence 635 nm (AID 1181); settings: small-molecule microarray binding, higher = more signal;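 further: score merges 667 nm emission and signal to noise over triplicate slides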
# E3 ubiquitin-protein ligase XIAP (Homo sapiens), sequence (P98170 whole entry, looked up): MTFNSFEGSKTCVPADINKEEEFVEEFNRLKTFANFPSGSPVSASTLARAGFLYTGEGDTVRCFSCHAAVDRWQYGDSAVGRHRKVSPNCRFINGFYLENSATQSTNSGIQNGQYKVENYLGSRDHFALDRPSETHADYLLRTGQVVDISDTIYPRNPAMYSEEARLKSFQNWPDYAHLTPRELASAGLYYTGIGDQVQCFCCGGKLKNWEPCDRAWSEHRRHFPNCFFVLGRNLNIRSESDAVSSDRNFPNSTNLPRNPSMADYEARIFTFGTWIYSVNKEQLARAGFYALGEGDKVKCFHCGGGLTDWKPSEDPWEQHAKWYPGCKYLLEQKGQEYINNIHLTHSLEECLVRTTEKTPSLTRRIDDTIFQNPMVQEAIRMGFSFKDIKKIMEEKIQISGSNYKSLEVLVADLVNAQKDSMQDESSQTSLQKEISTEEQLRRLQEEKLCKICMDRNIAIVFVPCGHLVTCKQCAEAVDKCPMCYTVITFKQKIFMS
Structure (SMILES),z-score [1],z-score [2],z-score [3],composite z-score [4],z-score [5],z-score [6],z-score [7],z-score [8],z-score [9],composite z-score [10]
COCCOC(=O)N1C(=O)[C@@]2(c3cc(C#CC4(O)CCCCCC4)ccc31)[C@H](c1ccc(OCCO)cc1)N1[C@H](c3ccccc3)[C@H](c3ccccc3)OC(=O)[C@H]1[C@@H]2C(=O)Nc1nc2ccccc2s1,1.39,1.46 (inactive),-0.773 (inactive),-1.19 (inactive),2.98 (inactive),2.43 (inactive),-0.0994 (inactive),-0.347 (inactive),-0.494,0.332
CN1C(=O)C2C=CC(C(O)c3cc(C(F)(F)F)cc(C(F)(F)F)c3)N(Nc3ccccc3)C2C1=O (stereo not given),-0.0075,-2.64 (inactive),-0.18 (inactive),-0.274 (inactive),0.214 (inactive),-0.478 (inactive),-0.732 (inactive),-0.556 (inactive),0.298,0.0641
CC1(C)C(=O)C(c2ccccc2)=C2CN3C(=O)N(CCc4ccccc4)C(=O)C3(Cc3ccc(F)cc3)C=C21 (stereo not given),-1.03,0.664 (inactive),-2.18 (inactive),-0.533 (inactive),0.563 (inactive),1.11 (inactive),-0.687 (inactive),-1.01 (inactive),-0.968,-0.198
CCCCC=C[C@@H](NC(=O)c1ccccc1)c1ccccc1,-0.35,0.483 (inactive),0.0386 (inactive),-0.845 (inactive),1.43 (inactive),0.0455 (inactive),-1.44 (inactive),-1.29 (inactive),-0.321,0.0348
O=C(NCC(O)CO)[C@@]1(CCS(=O)(=O)c2ccccc2)COC(c2ccc(OCCCO)cc2)=N1 (stereo not given in full),0.114,0.452 (inactive),-0.169 (inactive),0.699 (inactive),-0.043 (inactive),1.29 (inactive),0.243 (inactive),-0.135 (inactive),-0.159,-0.0332
C=C/C=C/[C@@H]1C(=C)CN([C@@H](Cc2ccccc2)C(=O)OC)[C@H]1[C@@H](O)Cc1ccccc1,0.779,-1.03 (inactive),-0.196 (inactive),0.0865 (inactive),0.106 (inactive),0.774 (inactive),0.18 (inactive),-0.45 (inactive),-0.697,-0.0349
C=C(CCCC)/C(=C/C[C@H](OC(C)=O)c1ccc(OCCO)cc1)c1cc(C(=O)OC)ccc1OC,0.757,-1.06 (inactive),-0.0396 (inactive),-0.793 (inactive),0.825 (inactive),-0.0587 (inactive),0.487 (inactive),0.371 (inactive),0.621,0.0977
C=CCN1C(=O)[C@@]2(O[C@@H](CCO)[C@H]([Si](C)(C)c3ccc(OC)cc3)[C@H]2C)c2cc(N3CCOC3=O)ccc21,-5.76,1.07 (inactive),-8.77 (active),1.58 (inactive),0.519 (inactive),4.47 (inactive),0.891 (inactive),0.231 (inactive),-6.2,-0.0807
COCC(=C=CC[C@@H](O)c1ccc(OCCO)cc1)CCO,1.37,-0.896 (inactive),1.1 (inactive),-0.789 (inactive),0.424 (inactive),0.453 (inactive),1.41 (inactive),1.23 (inactive),2.08,-0.0949
COc1ccc([Si](C)(C)[C@H]2[C@H](CCO)O[C@@]3(C(=O)N(Cc4ccccc4)c4ccc(N5CCOC5=O)cc43)[C@@H]2C)cc1,-1.27,1.12 (inactive),-3.35 (inactive),0.0738 (inactive),2.41 (inactive),4.25 (inactive),0.895 (inactive),0.0981 (inactive),-2.64,-0.135
COCCOC(=O)N1C(=O)[C@@]2(c3ccccc31)[C@H](c1ccc(OCCO)cc1)N1[C@H](c3ccccc3)[C@H](c3ccccc3)OC(=O)[C@H]1[C@@H]2C(=O)N1CCCCCCC1,1.11,0.492 (inactive),0.441 (inactive),0.132 (inactive),1.84 (inactive),2 (inactive),-0.965 (inactive),-0.618 (inactive),1.04,2.64
C=CCC(OC(C)=O)[C@@H]1[C@@H](N(Cc2ccc(-c3cccc(C(F)(F)F)c3)o2)C(=O)Cc2ccc(OC)cc2)c2cc(OCCCO)ccc2N1C(=O)Cc1ccc2ccccc2c1 (stereo not given in full),-0.43,-0.753 (inactive),0.0919 (inactive),1.02 (inactive),-0.628 (inactive),0.132 (inactive),0.532 (inactive),0.279 (inactive),-0.224,-0.0286
O=C1N(CCS(=O)(=O)c2ccccc2)Cc2ccccc2[C@@H]2OC(c3ccc(OCCCO)cc3)=N[C@]12CCS(=O)(=O)c1ccccc1,0.638,1.6 (inactive),0.298 (inactive),0.324 (inactive),1.71 (inactive),2.85 (inactive),0.958 (inactive),0.31 (inactive),-0.458,-0.0062
CN(C)CCCCCCNC(=O)[C@@H]1C[C@@H]2C(=O)N[C@@H](CCCCN)C(=O)N2[C@@H]1c1ccc(O)cc1,-0.0356,-1.56 (inactive),1.79 (inactive),-0.0587 (inactive),1.63 (inactive),-0.63 (inactive),0.739 (inactive),-1.59 (inactive),0.659,3.51
Cc1ccc(N2C(=O)c3ccccc3[C@](C)(C(=O)NCc3ccccc3)[C@@H]2c2ccc(CO)cc2)nc1,-0.776,-0.878 (inactive),1.13 (inactive),1.07 (inactive),0.882 (inactive),0.741 (inactive),0.349 (inactive),0.329 (inactive),0.994,-0.0326
CN1C(=O)C2C=CC(C(O)c3ccc(F)cc3)N(NC(=O)OC(C)(C)C)C2C1=O (stereo not given),-1.37,1.18 (inactive),-0.67 (inactive),0.929 (inactive),0.503 (inactive),1.09 (inactive),-0.592 (inactive),-0.764 (inactive),-1.37,0.171
COC(=O)[C@@]1(Cc2ccc(OC)cc2)[C@H]2c3cc(C(=O)N4CCCC4)n(Cc4cc(C)n(C)n4)c3C[C@H]2CN1C(=O)c1ccccc1,-0.646,1.1 (inactive),-2.09 (inactive),-0.77 (inactive),-0.222 (inactive),0.472 (inactive),-0.145 (inactive),0.342 (inactive),-2.11,-0.02
CC(C)C(CO)N1C(=O)[C@@H]2[C@H]3C(=O)OCC=C[C@H]3OC23C=CCN(C(C)(C)C)C(=O)[C@@H]13 (stereo not given in full),-0.341,0.542 (inactive),-0.763 (inactive),0.648 (inactive),0.137 (inactive),1.18 (inactive),-0.804 (inactive),-0.854 (inactive),-0.941,-0.156
COC(=O)c1c2oc(c1C(=O)OC)C(=O)N1CCC[C@H]1Cn1nncc1CN(Cc1ccccc1)C(=O)N[C@H](CO)CC2,0.744,-3.62 (inactive),-0.0795 (inactive),0.453 (inactive),-0.0513 (inactive),0.738 (inactive),0.663 (inactive),0.836 (inactive),0.343,-0.0832
C=CCNC(=O)[C@H]1[C@@H]2C(=O)O[C@@H](c3ccccc3)[C@@H](c3ccccc3)N2[C@@H](c2ccc(O)cc2)[C@]12C(=O)N(C(=O)OCCOC)c1ccc(C#CCC(C(=O)OC)C(=O)OC)cc12,0.238,1.34 (inactive),-1.25 (inactive),0.638 (inactive),2.17 (inactive),2.19 (inactive),0.216 (inactive),0.136 (inactive),-4.72,-0.0251
COc1cc2c(cc1O)C(c1cccs1)N(Cc1sc3ccccc3c1Cl)CC2 (stereo not given),-1.05,-1.41 (inactive),-0.519 (inactive),-1.72 (inactive),-0.131 (inactive),-0.0369 (inactive),-0.0316 (inactive),-0.89 (inactive),-0.94,0.134
O=C1C2C=CC(C(O)c3cc(C(F)(F)F)cc(C(F)(F)F)c3)N(Nc3ccccc3F)C2C(=O)N1c1ccccc1 (stereo not given),-2.18,-1.47 (inactive),-1.09 (inactive),-0.232 (inactive),1.11 (inactive),0.332 (inactive),-2.31 (inactive),-0.711 (inactive),-3.04,0.0264
CC(C)CNC(=O)[C@@H]1c2ccccc2C(=O)N(C2CCCCC2)[C@H]1c1ccc(CO)cc1,1.12,-0.664 (inactive),1.5 (inactive),0.246 (inactive),0.292 (inactive),-1.22 (inactive),1.49 (inactive),1.59 (inactive),1.34,-0.234
COc1ccc([Si](C)(C)[C@@H]2[C@@H](CCn3cc([C@H](O)c4ccccc4)nn3)O[C@]3(C(=O)N(c4ccccc4)c4ccccc43)[C@H]2C)cc1,-2.07,-0.284 (inactive),-3.04 (inactive),-0.204 (inactive),1.08 (inactive),0.77 (inactive),-0.434 (inactive),-0.502 (inactive),-3.15,-0.131
C=CCC(OC(C)=O)[C@@H]1[C@@H](N(Cc2cc3ccccc3o2)C(=O)c2ccc(-c3ccccc3)cc2)c2cc(OCCCO)ccc2N1C(=O)Cc1ccc(OC)cc1 (stereo not given in full),-0.716,1.4 (inactive),-0.133 (inactive),0.0211 (inactive),0.0672 (inactive),0.708 (inactive),-0.384 (inactive),-0.541 (inactive),-0.209,-0.0414
